Test systems include SK-MEL-2 melanoma; EKVX NSCLC; SN12C renal; UO-31 renal; TK-10 renal; ACHN renal; CAKI-1 renal; A498 renal; CCRF-CEM leukemia; MOLT-4 leukemia; SR leukemia; RPMI-8226 leukemia; OVCAR-8 ovarian; OVCAR-5 ovarian; OVCAR-4 ovarian; SK-OV-3 ovarian; IGROV1 ovarian; OVCAR-3 ovarian; HS 578T breast; NCI/ADR-RES ovarian.
Test in all cases: NCI-60 one-dose screen, 48 h (100 = growth as untreated, 0 = no growth, -100 = all killed)
Common to all, as to conditions: 10 µM unless noted

Molecules are shown by their SMILES. The panel holds about 83,000 compounds, 20% with a hit somewhere; the sample as a whole holds those more often.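 Compound tested at a single concentration for 48 hours in 96-well plates; a percent growth value below 10 was scored as active.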 Unmarked numbers belong to inactive results. Activity calls are given as the source filed them.

Consider `COc1ccc(NC(=O)Cn2c(/C=C/c3ccc([N+](=O)[O-])cc3)nc3ccccc3c2=O)cc1`, for which the growth is 78.9% with SK-MEL-2 melanoma; 74.4% with EKVX NSCLC; 62.3% in the assay with SN12C renal; 22.9% in the assay with UO-31 renal; 25.5% in the assay on TK-10 renal; 51.9% in the assay with ACHN renal. Besides, the growth with CAKI-1 renal is 63.2%; with A498 renal it was 85.8%; in the assay with CCRF-CEM leukemia it was 103%; in the assay with MOLT-4 leukemia it was 114%; with SR leukemia, 88.9%; with RPMI-8226 leukemia, 90.6%. Besides, the growth with OVCAR-8 ovarian was 45.8%; with OVCAR-5 ovarian it was 76.4%; in the assay on OVCAR-4 ovarian, 16.4%; in the assay on SK-OV-3 ovarian, 33.6%; with IGROV1 ovarian, 59.6%; with OVCAR-3 ovarian, 60.2%. For the same compound, the figures for the growth in the assay on HS 578T breast and in the assay with NCI/ADR-RES ovarian were 29.9% and 39%, respectively.

For `COc1c2c(c(Br)c3c1C(CCc1ccccc1)N(C)CC3)OCO2` (stereo not given), the growth was 68.6% in the assay on SK-MEL-2 melanoma; 36.3% with EKVX NSCLC; 35% in the assay on SN12C renal; 35.9% in the assay with UO-31 renal; 70.9% in the assay on TK-10 renal; 30.3% with ACHN renal. Further, the growth in the assay with CAKI-1 renal is 36%; in the assay with A498 renal it was 82%; with CCRF-CEM leukemia, 30.1%; in the assay on MOLT-4 leukemia, 25.3%; in the assay on SR leukemia, 31%; with RPMI-8226 leukemia, 16.7%. For the same compound, the growth was 48.4% with OVCAR-8 ovarian; 29.9% with OVCAR-5 ovarian; 59.9% in the assay on OVCAR-4 ovarian; 76.8% in the assay with SK-OV-3 ovarian; 19.5% in the assay on IGROV1 ovarian; 55.5% in the assay on OVCAR-3 ovarian. Moreover, the growth was 61.4% in the assay on HS 578T breast and 40% in the assay on NCI/ADR-RES ovarian.

`Cc1ccc(/C=C/C(=O)c2ccc(S(=O)(=O)NCCNc3nc(N(C)C)nc(N4CCOCC4)n3)cc2)cc1`: the growth with SK-MEL-2 melanoma was 94.1%; with EKVX NSCLC it was 82.6%; with SN12C renal, 86.4%; in the assay on UO-31 renal, 73.2%; in the assay with TK-10 renal it was 112%; in the assay with ACHN renal, 101%. Further, the growth is 64.6% in the assay on CAKI-1 renal; 96% in the assay with A498 renal; 52.1% in the assay with CCRF-CEM leukemia; 13.5% in the assay on MOLT-4 leukemia; -36.4% (active) with SR leukemia; -15.6% (active) with RPMI-8226 leukemia. The growth with OVCAR-8 ovarian was 88.8%; in the assay with OVCAR-5 ovarian, 97.6%; in the assay on OVCAR-4 ovarian, 91.6%; in the assay on SK-OV-3 ovarian, 90.5%; in the assay on IGROV1 ovarian it was 102%; with OVCAR-3 ovarian, 109%. The growth in the assay on HS 578T breast is 97.9%; in the assay on NCI/ADR-RES ovarian it was 86.2%.

In the case of `O=C(c1ccc(O)cc1)C1[C@H](c2ccc(Cl)cc2)[C@@H](c2ccccc2)NC12C(=O)Nc1ccc(Br)cc12` (stereo not given in full), the growth in the assay with SK-MEL-2 melanoma was -76.1% (active); in the assay with EKVX NSCLC it was -5.33% (active); in the assay with SN12C renal it was -92.6% (active); with UO-31 renal, -25.7% (active); in the assay on TK-10 renal, 1.72% (active); in the assay on ACHN renal it was 0.788% (active). Besides, the growth was 3.93% (active) in the assay on CAKI-1 renal; -15.5% (active) with A498 renal; -11.1% (active) in the assay on CCRF-CEM leukemia; -34.2% (active) in the assay on MOLT-4 leukemia; -52.7% (active) with SR leukemia; 3.14% (active) in the assay with RPMI-8226 leukemia. The growth in the assay on OVCAR-8 ovarian was 5.82% (active); in the assay on OVCAR-5 ovarian it was -19.4% (active); in the assay with OVCAR-4 ovarian, -8.82% (active); with SK-OV-3 ovarian, 22%; in the assay on IGROV1 ovarian, -40.4% (active); with OVCAR-3 ovarian, 2.42% (active). For the same compound, the values for the growth in the assay on HS 578T breast and in the assay on NCI/ADR-RES ovarian were -5.94% (active) and -37.2% (active), respectively.

In the case of `COc1ccc2[nH]c(=O)c(CSc3ccccc3Nc3nccc(-c4ccc(C(F)(F)F)cc4)n3)cc2c1`, the growth was 41.9% in the assay on SK-MEL-2 melanoma; 54.3% in the assay with EKVX NSCLC; -30.8% (active) with SN12C renal; 26.9% with UO-31 renal; 97.1% in the assay with TK-10 renal; -29.4% (active) with ACHN renal. The growth is -6.85% (active) in the assay on CAKI-1 renal; 39.9% with A498 renal; 7.12% (active) in the assay with CCRF-CEM leukemia; -8.19% (active) in the assay on MOLT-4 leukemia; -16.8% (active) in the assay with SR leukemia; 4.65% (active) with RPMI-8226 leukemia. The growth in the assay on OVCAR-8 ovarian is 32.4%; in the assay with OVCAR-5 ovarian, 75.9%; with OVCAR-4 ovarian, 39.2%; with SK-OV-3 ovarian, 81.7%; with IGROV1 ovarian, 59.8%; in the assay with OVCAR-3 ovarian, 22.1%. Also, the values for the growth in the assay with HS 578T breast and in the assay with NCI/ADR-RES ovarian were 42.5% and 10.5%, respectively.

`COC(=O)c1c(C(=O)OC)c2ccc3c4ccccc4ccc3n2c1C(=O)OC`: the growth with SK-MEL-2 melanoma was 108%; with EKVX NSCLC, 97%; in the assay on SN12C renal, 95.6%; in the assay with UO-31 renal, 87.8%; with TK-10 renal, 103%; with ACHN renal it was 109%. The growth with CAKI-1 renal is 107%; with A498 renal, 129%; with CCRF-CEM leukemia, 101%; in the assay with MOLT-4 leukemia, 114%; in the assay on SR leukemia, 94.6%; with RPMI-8226 leukemia it was 104%. The growth in the assay on OVCAR-8 ovarian was 107%; in the assay with OVCAR-5 ovarian it was 106%; in the assay with OVCAR-4 ovarian, 100%; with SK-OV-3 ovarian, 109%; in the assay on IGROV1 ovarian, 114%; in the assay with OVCAR-3 ovarian it was 75.8%. For the same compound, the growth was 92.7% with HS 578T breast and 112% in the assay on NCI/ADR-RES ovarian.

Take `Clc1ccc(Nc2nnc(-c3c[nH]c4ccccc34)o2)cc1`: the growth with SK-MEL-2 melanoma is 95.8%; with EKVX NSCLC, 55.3%; with SN12C renal, 53.6%; in the assay with UO-31 renal, 49.7%; with TK-10 renal, 121%; in the assay with ACHN renal it was 74.4%. Moreover, the growth in the assay with CAKI-1 renal was 50.8%; in the assay on A498 renal, 120%; with CCRF-CEM leukemia, 10.9%; in the assay with MOLT-4 leukemia, 9.41% (active); with SR leukemia it was 49.6%; in the assay on RPMI-8226 leukemia, 28.6%. In addition, the growth was 86.1% in the assay on OVCAR-8 ovarian; 101% in the assay on OVCAR-5 ovarian; 78.6% in the assay with OVCAR-4 ovarian; 72.2% in the assay with SK-OV-3 ovarian; 47.3% in the assay on IGROV1 ovarian; 102% in the assay with OVCAR-3 ovarian. In addition, the growth in the assay on HS 578T breast was 82.5%; with NCI/ADR-RES ovarian, 50.7%.

Values taken from PubChem BioAssay (NCI).
